# Screening data: PubChem BioAssay, Broad Institute
# PfHsp40 yeast: rescue of yeast from PfHsp40 toxicity, primary screen, S. cerevisiae, ATP luminescence; AID 504582, 2011; S. cerevisiae expressing PfHsp40, growth rescue; 0.68% of 340,000 active; growth rescue, % at 12.5 µM; in the data active = growth rescue above about 28%, passing the limit was not always enough; inconclusive = no clear call, values can overlap the other calls;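 note: yeast W303a lacking pdr1 and pdr3 grown in galactose medium; growth measured after three days at 30 °C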
# Mtb BioA inh: M. tuberculosis BioA enzyme inhibitors, primary screen, biochemical, plate reader, single point, HTS. inhibition, % at 9.99 µM. purified M. tuberculosis BioA enzyme. AID 602481, 2012. 0.096% of 360,000 active; in the data active = inhibition above about 40%; inconclusive = no clear call, values can overlap the other calls
# FadD28 FP inh: inhibitors of FadD28 bisubstrate probe binding, primary screen, biochemical, fluorescence polarization, single point; inhibition, % at 12.5 µM; 0.22% of 360,000 active; AID 588549, 2011; in the data active = inhibition above about 8.5%, passing the limit was not always enough; inconclusive = no clear call, values can overlap the other calls
# TcdB inh: TcdB glycohydrolase inhibitors, primary screen, biochemical, single point, plate reader; Toxin B (Clostridioides difficile), P18177; TcdB glycohydrolase enzymatic assay; inhibition, % at 9.99 µM; 0.24% of 350,000 active; AID 652162, 2013; in the data active = inhibition above about 10%
# Yp Topo-I inh: Yersinia pestis topoisomerase I inhibitors, primary screen, biochemical, cleavage product accumulation, plate reader, single point. DNA topoisomerase I (Yersinia pestis CO92). Y. pestis Topo-I cleavage product accumulation. activity, % at 10 µM. 0.064% of 360,000 active; in the data active = activity above about 50%, passing the limit was not always enough; inconclusive = no clear call, values can overlap the other calls
# PrP UTR inh: inhibition of PrP 5' UTR reporter expression; cell-based PrP 5' UTR mRNA reporter, plate reader; inhibition, % (no concentration beside the values); AID 488862, 2010; 0.35% of 340,000 active; in the data active = inhibition above about 52%; note: 0 = median of the neutral control wells
# PrP 5UTR single: prion 5' UTR mRNA inhibition, cherry-pick retest; shares compounds with PrP UTR inh; cell-based prion protein 5' UTR reporter, plate reader; inhibition, % at 2.5 µM; 48% of 1,100 active; in the data active = inhibition above about 54%; inconclusive = no clear call, values can overlap the other calls
# * hit, by the source's call; ? = inconclusive; nt = no result shown. The list is not random: actives were taken first. Their share in the collection is about 1.2%.
SMILES,PfHsp40 yeast,Mtb BioA inh,FadD28 FP inh,TcdB inh,Yp Topo-I inh,PrP UTR inh,PrP 5UTR single
O=C(Nc1ccn(CCCNCc2ccccc2)c(=O)n1)OCc1ccccc1,-0.2,-2.0,0.2,-1.5,27.4,-7.8,nt
Cc1ccoc1C(=O)Nc1ccc(CC(=O)O)cc1,-0.2,-9.7,0.7,nt,-7.4,63.6*,53.5*
Cc1ccc2nc(-c3ccccc3)nn2c1,-0.9,-0.5,-1.5,1.1,3.0,61.2*,?
O=C(NC1CCCCC1)c1cc(C(=O)c2ccccc2Br)c[nH]1,-0.7,0.7,-1.2,0.6,-3.3,71.0*,-13.1
C[C@H](CO)N1C[C@H](C)[C@@H](CN(C)Cc2ccc(Oc3ccccc3)cc2)Oc2ccc(N(C)C)cc2CC1=O,nt,-1.1,nt,-5.7,nt,nt,nt
O=C(NC1CCCCC1)N1CCN(c2ccccc2)CC1,-1.2,0.0,-4.5,nt,-4.8,67.0*,-36.2
C[C@H](CO)N1C[C@H](C)[C@H](CN(C)S(=O)(=O)c2ccc(F)cc2)Oc2c(NC(=O)Nc3cccc4ccccc34)cccc2C1=O,nt,nt,nt,-0.1,nt,nt,nt
C[C@]12CC[C@H](O)C[C@H]1CC[C@@H]1[C@@H]2C[C@@H](O)[C@]2(C)[C@@H](C3=CC(=O)OC3)CC[C@]12O,0.5,0.0,-0.2,-4.2,5.0,59.0*,65.7*
Cc1ccc(C(=O)Nc2ccc(O)cc2C(=O)O)cc1,-1.3,-1.0,-0.8,nt,3.5,2.9,nt
C[C@@H]1CN([C@@H](C)CO)C(=O)c2cc(NS(=O)(=O)c3ccc(Cl)cc3)ccc2O[C@@H]1CN(C)S(=O)(=O)c1ccccc1,nt,-1.9,nt,nt,nt,nt,nt
O=C(Nc1ccccc1C(=O)Nc1nncs1)c1ccccc1,-1.0,0.8,-2.0,0.5,-2.7,-6.4,nt
O=C(NC1CCCC1)[C@H]1[C@H](CO)[C@H]2Cn3c(ccc(-c4cccnc4)c3=O)[C@@H]1N2CCc1ccccc1,nt,-1.9,nt,0.6,nt,nt,nt
CCS(=O)(=O)N1CC(=O)N2[C@H](CO)[C@@H](c3ccc(C#CCC(C)C)cc3)[C@H]2C1,nt,nt,nt,1.0,nt,nt,nt
CCC1=Nc2cc(C(=O)NCCCOC)ccc2Sc2ccccc21,0.5,-1.3,0.0,nt,-6.6,77.0*,36.2
O=C(CCN1CCCCC1)NCC[C@@H]1CC[C@@H](NC(=O)Cc2cccnc2)[C@@H](CO)O1,nt,-1.8,nt,-0.6,nt,nt,nt
CC1=CC(C)CC(C)OC(=O)CC(c2ccc(O)cc2)NC(=O)C(Cc2c(Br)[nH]c3ccccc23)N(C)C(=O)C(C)NC(=O)C(C)C1 (stereo not given),6.9,nt,0.3,1.7,12.3,74.4*,95.2*
N=C(N)SCCc1cccc(CCSC(=N)N)c1,1.0,-0.9,-3.5,0.7,1.7,70.5*,-20.7
CNC(=O)C[C@H]1CC[C@@H]2[C@H](COC[C@@H](O)CN2C(=O)c2ccccn2)O1,nt,3.0,nt,0.0,nt,nt,nt
C=CC1CN(S(=O)(=O)c2ccc(Br)cc2)C(=O)N1c1ccc(Br)cc1 (stereo not given),nt,-2.9,nt,0.8,nt,nt,nt
CCN1/C(=C/c2ccc3cc(C)ccc3[n+]2CC)Sc2ccccc21,2.8,nt,0.1,0.5,-15.0,25.2,nt
COc1ccc(S(=O)(=O)Nc2ccc3c(c2)CC(=O)N([C@H](C)CO)C[C@H](C)[C@@H](CN(C)S(=O)(=O)c2ccc(F)cc2)O3)cc1,nt,-0.3,nt,nt,nt,nt,nt
O=C(Nc1ccccc1)c1cn2ccccc2n1,-2.0,-1.1,-2.1,1.9,-0.8,30.9,nt
Cc1ccc2nc(NC(=O)c3ccccn3)sc2c1,-0.3,-1.3,0.5,1.9,2.4,88.7*,86.2*
S=c1[nH]c2ccccc2n1Cc1ccccc1,0.4,0.4,-2.1,0.7,2.3,5.6,nt
O=C(NC1CCCCC1)c1sc(=S)n2c1[nH]c(=O)c1ccccc12,0.3,3.1,2.4,nt,-0.3,-21.5,nt
SMILES,PfHsp40 yeast,Mtb BioA inh,FadD28 FP inh,TcdB inh,Yp Topo-I inh,PrP UTR inh,PrP 5UTR single
COc1ccc(C(=O)N/C(=C\c2ccc3c(c2)OCO3)C(=O)N2CCOCC2)cc1,0.1,nt,-0.9,-9.6,-1.4,76.6*,?
Cc1ccc(NC(=O)/C=C/c2ccco2)nc1,0.9,nt,-2.0,1.1,1.0,69.5*,83.9*
C[C@H]1CN([C@@H](C)CO)C(=O)c2cc(C#CC3CCCCC3)cnc2O[C@H]1CN(C)C(=O)NC1CCCC1,nt,-1.2,nt,-7.8,nt,nt,nt
CCCCNc1c(-c2ccc(OC)c(SC(C)CC)c2)nc2cnccn12 (stereo not given),17.5,0.2,1.9,0.3,18.6,7.0,nt
COc1cccc(-c2nc3n(n2)C(c2cccs2)C(C(=O)Nc2cccnc2)=C(C)N3)c1 (stereo not given),-0.7,6.4,-7.1,0.3,-3.0,85.2*,4.7
O=C(c1ccco1)N1CCN(S(=O)(=O)/C=C/c2ccccc2)CC1,-0.5,nt,-2.9,0.4,3.3,56.4*,11.4
Cc1noc(C)c1S(=O)(=O)Nc1ccc2c(c1)CC(=O)N([C@H](C)CO)C[C@@H](C)[C@@H](CN(C)Cc1ccc(C(=O)Nc3ccccc3N)cc1)O2,nt,nt,nt,0.1,nt,nt,nt
CCCC1=Nc2cc(C(=O)NCCCOCC)ccc2Sc2ccccc21,0.2,0.5,-1.2,nt,31.6,57.6*,84.4*
CCc1ccn2cc(-c3cc(-c4ccccc4)no3)nc2c1,12.0,-0.7,-3.7,1.9,-0.8,71.3*,82.5*
O=c1oc2ccccc2c2c1cnc1ccccc12,15.0,1.4,-1.1,0.5,-2.2,64.2*,-10.6
